The source of these data is PubChem BioAssay (Tox21).

Structures are written as SMILES. Values without a mark were called inactive. Results filed as inconclusive are left out. Activity calls are given as the source filed them. Unless noted, the call rests on the fitted dose curve; in most records, active means well fitted curve in the direction sought with a large enough effect in the repeat runs; inconclusive means weak or mixed curves; inactive means no such curve, though single readings can be large; an effect the other way counts as inactive or inconclusive.

A short description of experiment [1]: A CellTox Green Cytotoxicity Assay to monitor cytotoxicity in HepG2 cells - 8 hour (AID 1224890). Further: nearly all actives have a fitted effect of over 45% in size. In outline: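 First, HepG2 cells (600/well) mixed with reagent were plated; second, after 5 h at 37 C they received compounds via pintool; third, fluorescence was measured at 0 h through 40 h at 8 h intervals.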
A short description of experiment [2]: qHTS assay to identify small molecule antagonists of the estrogen receptor alpha (ER-alpha) signaling pathway using the BG1 cell line in the presence of 0.1 nM 17-beta-estradiol - cell viability counter screen (AID 1259241). Further: nearly all actives have a fitted effect of over 40% in size. In outline: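 VM7Luc4E2 cells (endogenous full-length ER-alpha, 4xERE-luciferase), cultured 5 days in charcoal-stripped serum, exposed to compounds with 0.1 nM 17beta-estradiol (final) for 22 hr at 37C. Viability read in same wells as live-cell protease fluorescence after 30 min.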

Experiment [3] in a line: qHTS assay to identify small molecule antagonists of the androgen receptor (AR) signaling pathway using the MDA cell line in the presence of 0.5 nM R1881 - cell viability counter screen (AID 1259242). Further: nearly all actives have a fitted effect of over 45% in size. The procedure, abridged:
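qHTS format. MDA-kb2 (MMTV-luc, AR/GR responsive) + cpd + 0.5 nM R1881 final, 16 hr 37C/0% CO2 → CellTiter-Fluor 30 min → fluorescence intensity.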

For experiment [4], the target named is Androgen receptor (Homo sapiens) (UniProt P10275). Nature of the experiment: qHTS assay to identify small molecule antagonists of the androgen receptor (AR) signaling pathway using the MDA cell line in the presence of 0.5 nM R1881 (AID 1259243). Further: nearly all actives have a fitted effect of over 50% in size. In outline:
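Antagonist mode quantitative HTS in MDA-kb2 MMTV-luciferase cells, agonist R1881 at 0.5 nM final, 16 hr exposure at 37C and 0% CO2, luminescent detection.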

Experiment [5] addresses Estrogen receptor (Homo sapiens) (UniProt P03372). Description: qHTS assay to identify small molecule antagonists of the estrogen receptor alpha (ER-alpha) signaling pathway using the BG1 cell line in the presence of 0.1 nM 17-beta-estradiol (AID 1259244). Further: nearly all actives have a fitted effect of over 50% in size. The procedure, abridged: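 Reporter is a stably transfected luciferase under four estrogen responsive elements in VM7Luc4E2 cells expressing native full-length ER-alpha; inhibition of 0.1 nM (final) 17beta-estradiol-driven signal over 22 h is read by luminescence.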

Experiment [6] in a line: qHTS assay to identify small molecule HDAC inhibitors (AID 1259364). Further: potency means the concentration at half of the fitted maximal effect.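 Further: wild-type HCT-116 cells with endogenous class I/II HDAC activity; nearly all actives have a fitted effect of over 45% in size.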 On activity change, negative = inhibition: top concentration of the series differs between compounds. In outline:
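Quantitative high-throughput format: overnight-seeded HCT-116 cells got compounds for 2 hr at 37C; HDAC-Glo I/II reagent added, 30 min RT, luminescence measured.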

The nature of experiment [7]: qHTS assay to identify small molecule HDAC inhibitors - cell viability counter screen (AID 1259365). Further: series mostly up to about 92 µM; nearly all actives have a fitted effect of over 50% in size. The procedure, abridged: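 Wild-type HCT-116 cells, 1,500/well, cultured overnight, then compound-treated 2 h at 37 C. Viability measured as ATP luminescence with CellTiter-Glo after 30 min at room temperature.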
The nature of experiment [8]: qHTS assay to identify small molecule agonists of the sonic hedgehog signaling (Shh) pathway - cell viability counter screen (AID 1259366). Further: nearly all actives have a fitted effect of over 50% in size. In outline:
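NIH/3T3-derived Gli1-Luc reporter cells, 2,000 per well, received compound after 4 h and were treated about 23 h at 37C. Viability measured in the same wells by CellTiter-Fluor fluorescence after 1 h.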

Experiment [9] is described as follows: qHTS assay to identify small molecule antagonists of the sonic hedgehog signaling (Shh) pathway - cell viability counter screen (AID 1259367). Further: nearly all actives have a fitted effect of over 55% in size. The procedure, abridged: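 CellTiter-Fluor signal in conditioned medium-stimulated 3T3 Gli1-Luc cells, 23 hr compound exposure, 37C.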
The nature of experiment [10]: qHTS assay to identify small molecule phospholipidosis (PLD) inducers (AID 1259344; active means well fitted curve in the direction sought with a large enough effect; an effect the other way counts as inactive or inconclusive). In outline:
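Accumulated phospholipid, stained red by LipidTOX during 24 h compound treatment of HepG2 cells at 37 C, is quantified from images as pit number and intensity, normalised per cell using Hoechst-stained nuclei.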
On the % scale 0 is the no-effect control and ±100 the full control effect.

Sequence of Estrogen receptor (Homo sapiens) (P03372 whole entry, looked up): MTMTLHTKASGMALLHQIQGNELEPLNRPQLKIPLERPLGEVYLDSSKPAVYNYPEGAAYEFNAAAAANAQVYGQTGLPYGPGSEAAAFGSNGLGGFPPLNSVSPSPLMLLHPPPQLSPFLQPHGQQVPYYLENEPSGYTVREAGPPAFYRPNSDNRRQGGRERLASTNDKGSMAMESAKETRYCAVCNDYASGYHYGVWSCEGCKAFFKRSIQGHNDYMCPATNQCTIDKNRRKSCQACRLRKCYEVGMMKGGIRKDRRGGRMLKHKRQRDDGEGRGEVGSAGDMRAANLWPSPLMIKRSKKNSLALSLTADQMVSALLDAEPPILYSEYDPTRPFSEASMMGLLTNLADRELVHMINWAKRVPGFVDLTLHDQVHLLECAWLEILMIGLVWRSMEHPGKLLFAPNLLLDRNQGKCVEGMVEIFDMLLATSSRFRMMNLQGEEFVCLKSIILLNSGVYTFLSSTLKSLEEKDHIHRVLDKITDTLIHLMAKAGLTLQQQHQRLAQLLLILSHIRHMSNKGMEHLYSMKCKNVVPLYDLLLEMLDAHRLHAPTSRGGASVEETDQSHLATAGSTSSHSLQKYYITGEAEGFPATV
Sequence of Androgen receptor (Homo sapiens) (P10275 whole entry, looked up): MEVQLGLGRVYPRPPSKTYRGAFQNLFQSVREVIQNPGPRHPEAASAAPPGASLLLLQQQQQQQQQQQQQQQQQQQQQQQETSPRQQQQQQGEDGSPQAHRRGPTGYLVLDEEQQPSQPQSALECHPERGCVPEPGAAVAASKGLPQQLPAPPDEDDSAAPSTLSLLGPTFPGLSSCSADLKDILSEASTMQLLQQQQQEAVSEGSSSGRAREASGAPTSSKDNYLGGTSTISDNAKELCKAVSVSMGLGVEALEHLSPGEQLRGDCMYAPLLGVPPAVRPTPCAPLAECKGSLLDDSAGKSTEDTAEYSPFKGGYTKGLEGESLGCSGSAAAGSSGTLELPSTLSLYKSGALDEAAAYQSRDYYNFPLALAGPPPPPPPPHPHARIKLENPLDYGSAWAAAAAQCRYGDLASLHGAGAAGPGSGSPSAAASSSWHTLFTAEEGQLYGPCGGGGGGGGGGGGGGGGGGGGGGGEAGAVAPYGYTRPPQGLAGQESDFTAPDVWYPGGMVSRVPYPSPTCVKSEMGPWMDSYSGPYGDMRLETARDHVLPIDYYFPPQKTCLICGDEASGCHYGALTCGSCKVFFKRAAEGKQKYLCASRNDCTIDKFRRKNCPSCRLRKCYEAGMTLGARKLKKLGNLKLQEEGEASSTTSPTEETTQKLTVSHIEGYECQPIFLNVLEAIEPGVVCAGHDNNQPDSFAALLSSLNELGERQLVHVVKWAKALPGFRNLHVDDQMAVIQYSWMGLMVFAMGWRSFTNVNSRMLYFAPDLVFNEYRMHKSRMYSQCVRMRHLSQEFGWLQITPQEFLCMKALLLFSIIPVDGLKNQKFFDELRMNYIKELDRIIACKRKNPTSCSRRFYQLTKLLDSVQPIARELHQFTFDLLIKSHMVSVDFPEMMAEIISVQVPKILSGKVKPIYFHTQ

Turning to `CCCCCCCCCC(C)=O`, the molecule was called inactive in experiment [1], in [3] and in experiment [7]. The Potency entry in experiment [2], in experiment [4], in experiment [5], in experiment [6] and in experiment [8] was “inactive” throughout.
In the case of `CC(C)(C)c1nnc(NS(=O)(=O)c2ccc(N)cc2)s1`, the call in experiment [1], in experiment [3] and in experiment [7] was inactive. For the same molecule, the Potency entry in experiment [2], in experiment [4], in experiment [5], in experiment [6], in experiment [8] and in [9] was “inactive” throughout.
As for `COCCc1ccc(OCC2CO2)cc1` (centres undefined), the outcome in [1], in experiment [3] and in experiment [7] was inactive. Moreover, the Potency entry in experiment [2], in experiment [4], in experiment [5], in experiment [6], in experiment [8] and in [9] was “inactive” in each case.
Turning to `Nc1ccc(S(=O)(=O)Nc2ccc(Cl)nn2)cc1`, the outcome in [1], in experiment [3], in [10] and in experiment [7] was inactive. Further, the Potency entry in experiment [2], in experiment [4], in experiment [5], in experiment [6] and in experiment [8] was “inactive” throughout.
For `O=C(OCC(O)CO)c1ccccc1Nc1ccnc2c(C(F)(F)F)cccc12` (centres undefined), the outcome in experiment [1], in [3] and in experiment [7] was inactive. For the same molecule, the Potency result in experiment [2], in [4], in [5], in experiment [8] and in [9] was “inactive” throughout.
For the molecule `CC(CO)c1ccccc1` (centres undefined), the molecule was called inactive in experiment [1], in experiment [3] and in [7]. Moreover, the Potency result in experiment [2], in [4], in experiment [5], in experiment [6], in [8] and in experiment [9] was “inactive” in each case.
As to `COc1nccnc1NS(=O)(=O)c1ccc(N)cc1`, the molecule was called inactive in experiment [1], in experiment [3], in experiment [10] and in [7]. Besides, the Potency entry in [2], in experiment [4], in experiment [8] and in [9] was “inactive” throughout.
For `OCCC(F)(F)C(F)(F)C(F)(F)C(F)(F)C(F)(F)C(F)(F)C(F)(F)C(F)(F)F`, the molecule was called inactive in [1], in experiment [3] and in experiment [7]. Further, the Potency result in [2], in experiment [4], in experiment [5], in [8] and in experiment [9] was “inactive” throughout.
Take `CCC(CC)CO`: the call in experiment [1], in experiment [3] and in [7] was inactive. The Potency result in experiment [2], in [4], in experiment [5], in [6], in experiment [8] and in experiment [9] was “inactive” in each case.
As for `CCC(C)NC(N)=O` (centres undefined), the molecule was classed as inactive in experiment [1], in [3] and in [7]. The Potency entry in experiment [2], in experiment [4], in [5], in [6] and in [8] was “inactive” each time.
Regarding `CCCCOC(=O)c1ccccc1`, the molecule was classed as inactive in experiment [1], in experiment [3] and in experiment [7]. For the same molecule, the Potency entry in [2], in experiment [4], in [5], in experiment [6], in experiment [8] and in [9] was “inactive” each time.
Consider `O=C(O)c1cc(Cl)cc([N+](=O)[O-])c1Cl`, for which the molecule was classed as inactive in experiment [1], in [3] and in experiment [7]. In addition, the Potency result in [2], in experiment [4], in [5], in experiment [6] and in [8] was “inactive” throughout.
For `C=C(C)C1CCC(C)(O)CC1` (centres undefined), the molecule was classed as inactive in experiment [1], in [3] and in experiment [7]. Also, the Potency entry in experiment [2], in experiment [4], in [5], in [6], in experiment [8] and in experiment [9] was “inactive” throughout.
In the case of `NC(CO)C(=O)NNCc1ccc(O)c(O)c1O` (centres undefined), the outcome in experiment [1], in experiment [3], in experiment [10] and in [7] was inactive. Also, the Potency result in experiment [2], in experiment [4], in [5], in experiment [6] and in experiment [9] was “inactive” each time.
On to `CC(C)(C)NC(N)=O`, for which the molecule was classed as inactive in experiment [1], in experiment [3] and in [7]. In addition, the Potency result in experiment [2], in experiment [4], in experiment [5], in [6], in experiment [8] and in experiment [9] was “inactive” in each case.
For the molecule `CN1C(C)(C)CCCC1(C)C`, the result in experiment [1], in [3], in experiment [10] and in experiment [7] was inactive. In addition, the Potency result in [2], in [5], in [6], in experiment [8] and in experiment [9] was “inactive” throughout.
Consider `CC1(CO)CN(c2ccccc2)NC1=O` (centres undefined), for which the molecule was classed as inactive in experiment [1], in experiment [3] and in [7]. Besides, the Potency entry in [2], in [4], in experiment [8] and in experiment [9] was “inactive” in each case. For the same molecule, the Potency in experiment [6] is 24.3 µM (active).
For `COc1ccc(S(=O)(=O)N2c3ccc(Cl)cc3[C@@](O)(c3ccccc3Cl)[C@H]2C(=O)N2CCC[C@@H]2C(N)=O)cc1OC`, the molecule was called inactive in [1], in [3], in experiment [10] and in experiment [7]. The Potency result in experiment [2], in experiment [5], in experiment [6], in experiment [8] and in experiment [9] was “inactive” each time.
Turning to `CC(=O)NCCCCCC(=O)O`, the outcome in experiment [1], in experiment [3], in experiment [10] and in [7] was inactive. Moreover, the Potency result in experiment [2], in experiment [5], in experiment [6], in experiment [8] and in experiment [9] was “inactive” in each case.
`CN1CCN(CC(=O)N2c3ccccc3C(=O)Nc3cccnc32)CC1`: in [1], the cytotoxicity increase was -13.9% [at 6.97 µM]. Also, the activity change, negative = cytotoxicity in experiment [2] was 5.03% [at 8.39 µM]; in [7], 3.63% [at 8.39 µM]. Moreover, the viability change, negative = cytotoxic was 1.29% [at 8.39 µM] in experiment [3], 1.72% [at 8.39 µM] in experiment [8] and 0.196% [at 8.39 µM] in [9]. In addition, the values for the activity change, negative = inhibition in experiment [5] and in [6] were 8.49% [at 8.39 µM] and 0.529% [at 8.39 µM], respectively. Further, in [10], the outcome was inactive.
`C[C@H](CCC(=O)O)[C@H]1CC[C@H]2[C@@H]3C(=O)C[C@@H]4CC(=O)CC[C@]4(C)[C@H]3CC(=O)[C@]12C`: the molecule was classed as inactive in [1], in experiment [3], in experiment [10] and in experiment [7]. The Potency entry in experiment [2], in experiment [5], in experiment [6], in experiment [8] and in experiment [9] was “inactive” each time.
As to `O=C1O[C@@H]2[C@@H](O)[C@H](O)O[C@@H]2[C@H]1O`, the molecule was called inactive in [1], in experiment [3], in experiment [10] and in [7]. Besides, the Potency entry in experiment [2], in experiment [5], in experiment [6], in experiment [8] and in [9] was “inactive” throughout.
In the case of `O=C1c2ccccc2C(=O)C1c1ccccc1`, the molecule was classed as inactive in experiment [1], in [3], in experiment [10] and in experiment [7]. The Potency result in [2], in experiment [5], in [6] and in experiment [8] was “inactive” each time.
